The values below come from PubChem BioAssay (NCI).

Compounds without any hit were thinned out: in the full panel of roughly 83,000, 20% have a hit.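 For each line, cells grew in 96-well plates with the test compound present at a single concentration for 48 hours.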 Values without a mark were called inactive. The source made the active and inactive calls. Rule for the calls: active = growth percent below 10; inactive = the rest.

Test systems include NCI-H23 lung; NCI-H226 lung; NCI-H322M lung; HOP-62 NSCLC; NCI-H460 lung; HOP-92 NSCLC; NCI-H522 lung; A549/ATCC NSCLC; 786-0 renal; COLO 205 colon.
Test in all cases: NCI-60 one-dose screen, 48 h (100 = growth as untreated, 0 = no growth, -100 = all killed)
Details in all cases: 10 µM unless noted

Consider `C=C(C)[C@@H]1CC[C@]2(C(=O)O)CC[C@]3(C)[C@H](CC[C@@H]4[C@@]5(C)CCC(NC(=O)c6cccc(OC(C)=O)c6OC(C)=O)C(C)(C)[C@@H]5CC[C@]43C)[C@@H]12` (stereo not given in full), for which the growth in the assay with NCI-H23 lung is 1.89% (active); in the assay on NCI-H226 lung, -17.4% (active); in the assay with NCI-H322M lung, 8.78% (active); in the assay with HOP-62 NSCLC, -14.6% (active); with NCI-H460 lung, -39.4% (active); in the assay with HOP-92 NSCLC, -11% (active). Moreover, the results for the growth with NCI-H522 lung, in the assay with A549/ATCC NSCLC and with 786-0 renal were -11.4% (active), -6.31% (active) and -3.81% (active), respectively.

With `Cc1csc(Nc2nc(-c3ccccn3)nc(C(Cl)(Cl)Cl)n2)n1`, the growth with NCI-H23 lung is 84.9%; with NCI-H226 lung, 101%; in the assay with NCI-H322M lung it was 80.5%; in the assay on HOP-62 NSCLC it was 101%; in the assay on NCI-H460 lung, 84%; in the assay on HOP-92 NSCLC, 94.1%. The figures for the growth in the assay with NCI-H522 lung, in the assay on A549/ATCC NSCLC and in the assay with 786-0 renal were 86.7%, 79.4% and 94.8%, respectively.

Turning to `Nc1nc2ccccc2c2c(=O)c3cccc(Cl)c3sc12`, the growth in the assay with NCI-H23 lung was 80.3%; in the assay on NCI-H226 lung, 94.4%; in the assay on NCI-H322M lung it was 89.1%; in the assay with HOP-62 NSCLC, 81.8%; in the assay on NCI-H460 lung, 61.5%; in the assay on HOP-92 NSCLC it was 101%. Besides, the growth in the assay on NCI-H522 lung is 93.3%; with A549/ATCC NSCLC, 76.8%; with 786-0 renal, 96.2%; with COLO 205 colon, 57.2%.

As for `O=C(Nc1cccc(-c2ccc(Cl)c(C(F)(F)F)c2)c1)C1CCN(Cc2cccc3cccnc23)CC1`, the growth with NCI-H23 lung is 48.2%; with NCI-H226 lung, 45.9%; in the assay with NCI-H322M lung, 35.5%; with HOP-62 NSCLC it was 62.3%; with NCI-H460 lung it was -87.2% (active); with HOP-92 NSCLC it was 30.2%. For the same compound, the growth with NCI-H522 lung is -53% (active); in the assay on A549/ATCC NSCLC, -30.8% (active); with 786-0 renal it was 31.9%.

For the compound `COc1cc(NS(=O)(=O)c2ccc(-c3cnc(C4CC4)o3)cc2)ccc1F`, the growth in the assay on NCI-H23 lung is 33.6%; in the assay with NCI-H226 lung, 36.7%; in the assay with NCI-H322M lung, 49.5%; in the assay with HOP-62 NSCLC, 41.8%; in the assay with NCI-H460 lung it was 18.7%; with HOP-92 NSCLC, 33.8%. The growth in the assay with NCI-H522 lung is 0.251% (active); with A549/ATCC NSCLC it was 34.4%; with 786-0 renal, 31.4%.

As for `Cc1ccc2c(n1)C(=O)C(Br)=C(C1CCCC1)C2=O`, the growth in the assay on NCI-H23 lung is 92.4%; in the assay with NCI-H226 lung, 94.3%; in the assay on NCI-H322M lung, 100%; in the assay on HOP-62 NSCLC, 84%; in the assay with NCI-H460 lung it was 110%; in the assay with HOP-92 NSCLC it was 98.4%. Also, the growth is 83.6% with NCI-H522 lung, 94.4% in the assay with A549/ATCC NSCLC and 101% with 786-0 renal.

Regarding `O=C(Nc1ccc(OS(=O)(=O)c2ccc(F)cc2)cc1)C1CCCCCC1`, the growth was 83.6% in the assay with NCI-H23 lung; 94.3% in the assay on NCI-H226 lung; 106% in the assay on NCI-H322M lung; 98.6% with HOP-62 NSCLC; 95.5% in the assay on NCI-H460 lung; 83.4% in the assay on HOP-92 NSCLC. Moreover, the growth was 81.2% with NCI-H522 lung, 92.5% in the assay on A549/ATCC NSCLC and 96.6% in the assay on 786-0 renal.

Turning to `O=C1NC2(Nc3ccccc31)C(=O)Nc1c(Cl)cc(Cl)cc12` (stereo not given), the growth with NCI-H23 lung is 104%; with NCI-H226 lung, 93.8%; in the assay on NCI-H322M lung it was 110%; in the assay on HOP-62 NSCLC, 84.7%; with NCI-H460 lung, 102%; with HOP-92 NSCLC it was 106%. The growth in the assay with NCI-H522 lung was 103%; in the assay with A549/ATCC NSCLC it was 110%; in the assay on 786-0 renal, 103%; in the assay on COLO 205 colon it was 119%.

As to `Cc1ccc(-c2nc(N3CCCNCC3)c3oc(-c4ccccc4)nc3n2)cc1`, the growth was 9.93% (active) with NCI-H23 lung; 93.1% in the assay on NCI-H226 lung; -70.4% (active) in the assay on NCI-H322M lung; -55.3% (active) in the assay with HOP-62 NSCLC; -67.9% (active) in the assay on NCI-H460 lung; -27.1% (active) in the assay with HOP-92 NSCLC. Also, the results for the growth with NCI-H522 lung, in the assay with A549/ATCC NSCLC and with 786-0 renal were -74.6% (active), -87.8% (active) and -89.8% (active), respectively.

Turning to `CC(=O)O[C@@H]1C[C@]2(C(C)C)O[C@@]1(C)[C@@H]1CCC(C)=C1[C@@H]2OC(=O)/C=C/c1ccccc1`, the growth is 95.3% in the assay with NCI-H23 lung; 66.2% in the assay on NCI-H226 lung; 93.4% with NCI-H322M lung; 90.6% in the assay on HOP-62 NSCLC; 94.2% in the assay on NCI-H460 lung; 72.8% in the assay on HOP-92 NSCLC. For the same compound, the growth is 73.3% in the assay on NCI-H522 lung, 82.3% with A549/ATCC NSCLC and 87.6% with 786-0 renal.

As for `N#CSCC1CC(O)(c2ccccc2)CC(c2ccc(F)cc2)O1` (stereo not given), the growth was 20.5% with NCI-H23 lung; -7.79% (active) in the assay with NCI-H226 lung; 50.9% in the assay with NCI-H322M lung; -36.8% (active) with HOP-62 NSCLC; -28.9% (active) in the assay with NCI-H460 lung; 29.6% in the assay with HOP-92 NSCLC. Besides, the growth with NCI-H522 lung is -57% (active); in the assay with A549/ATCC NSCLC, 27.8%; in the assay on 786-0 renal it was 0.242% (active); in the assay with COLO 205 colon, 16.6%.

In the case of `CSc1nc2ncc([N+](=O)[O-])c(=O)n2[nH]1`, the growth is 104% in the assay on NCI-H23 lung; 97% in the assay on NCI-H226 lung; 110% in the assay on NCI-H322M lung; 98.8% with HOP-62 NSCLC; 103% in the assay with NCI-H460 lung; 52.4% in the assay on HOP-92 NSCLC. The growth in the assay on NCI-H522 lung was 93.8%; in the assay with A549/ATCC NSCLC, 101%; with 786-0 renal it was 108%.

Turning to `CCCCCCCCCc1ccc(OCCOCCOCCOCCOCCOCCOCCOCCOCCO)cc1`, the growth is 7.69% (active) with NCI-H23 lung; 17.3% in the assay on NCI-H226 lung; 57.3% with NCI-H322M lung; 128% in the assay with HOP-62 NSCLC; 11.2% in the assay with NCI-H460 lung; -9.71% (active) in the assay on HOP-92 NSCLC. Further, the growth in the assay on NCI-H522 lung was -9.88% (active); in the assay on A549/ATCC NSCLC it was 17.3%; in the assay on 786-0 renal, 27.4%; in the assay on COLO 205 colon it was 109%.

As for `COc1cc2ncnc(Nc3ccc(S(=O)(=O)Nc4cc(C)on4)cc3)c2cc1OCCCN1CCN(c2ccc(F)cc2)CC1`, the growth with NCI-H23 lung is 105%; with NCI-H226 lung, 98.1%; in the assay with NCI-H322M lung, 99.6%; in the assay with HOP-62 NSCLC it was 92.2%; in the assay on NCI-H460 lung, 102%; in the assay with HOP-92 NSCLC, 125%. Moreover, the growth in the assay on NCI-H522 lung was 91%; with A549/ATCC NSCLC, 101%; in the assay with 786-0 renal, 110%.
